How the values were obtained:
Experiment in all cases: PBM binding z-score (relative to random genomic background probes); higher = stronger binding; sequences stand for … in GC…GCGATTGACAGCGTAGAATGAAGG
[1] = tested on: PPARg:RXRa DBDmut IVT, anti-RXR (DBD mutation: RXRa K156A/R161A, NR concentration 270 nM, RXRa partner concentration 90 nM)
Summary of the method: (§1)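 Probes were double-stranded and carried 34-nt variable regions with direct-repeat seeds, single-nucleotide variants, half-site ablations and random human genomic background sequences, printed on custom Agilent 4×180K protein-binding microarrays. Arrays were incubated 1 h with ligand-free nuclear receptor dimers in PBS pH 7.4, 2% milk, 0.02% Triton X-100, 1 mM DTT, 0.2 mg/mL BSA and 0.4 mg/ml salmon testes DNA. Antibodies against each partner (one per run) detected binding, and scanned fluorescence was regression-normalized. Binding z-scores use the random background probes as reference.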

[2] = tested on: PPARg:RXRa IVT, anti-PPARg (NR concentration 270 nM, RXRa partner concentration 90 nM)
Summary of the method: as §1

[3] = tested on: PPARg DBDmut:RXRa IVT, anti-PPARg (DBD mutation: PPARg1 K132A/R137A, NR concentration 270 nM, RXRa partner concentration 90 nM)
Summary of the method: as §1

[4] = tested on: PPARg DBDmut IVT, anti-PPARg (DBD mutation: PPARg1 K132A/R137A, NR concentration 270 nM)
Summary of the method: as §1

[5] = tested on: PPARg homodimer (NR concentration 180 nM)
Summary of the method: as §1

[6] = tested on: PXR:RXRa (NR concentration 270 nM, RXRa partner concentration 90 nM)
Summary of the method: as §1

[7] = tested on: PXR homodimer (NR concentration 270 nM)
Summary of the method: as §1

[8] = tested on: RARa:RXR (NR concentration 270 nM, RXRa partner concentration 90 nM)
Summary of the method: as §1

[9] = tested on: RARa homodimer (NR concentration 270 nM)
Summary of the method: as §1

[10] = tested on: RARb:RXRa (NR concentration 270 nM, RXRa partner concentration 90 nM)
Summary of the method: as §1

Sequence	PBM binding z-score [1]	PBM binding z-score [2]	PBM binding z-score [3]	PBM binding z-score [4]	PBM binding z-score [5]	PBM binding z-score [6]	PBM binding z-score [7]	PBM binding z-score [8]	PBM binding z-score [9]	PBM binding z-score [10]
CGAACTAGGTCATCTAGGACAGTGAATACATTGA	8.06	8.21	3.51	1.83	2.99	1.73	0.602	2.23	0.753	3.92
TCTATTAGTTGATTAGGCCAACCGAAACAGCGGA	2.31	0.958	0.847	0.784	1.2	0.477	0.547	0.834	1.24	0.707
CAAACTAAGTCACGAAAGGTCAAAGTCGAATGAC	2.8	3.64	0.905	0.93	3.63	6.08	2.1	6.41	1.43	4.83
ACAGACAGGTGAGTGAAGGTAACTTAGCTGGACG	0.507	0.549	-0.0823	-0.397	0.206	-0.213	-0.19	0.132	-0.0854	0.486
GCTTACGGGTCAGAGGTTATAGCATGAATAGAAT	2.54	4.73	0.344	0.535	2.65	3.89	0.491	5.92	0.521	3.58
ATCGAAGGGTCGACGAGGTGAGTATACACCGTTT	-0.299	0.882	-0.145	0.665	0.411	1.11	-0.598	2.02	-0.471	2.3
CCGACTGAGGCAAAGGTTACCATACTCAGTACGA	0.849	2.47	-0.356	-0.203	1.16	1.56	0.0581	2.31	0.408	1.78
GGAACGAGGGCAAGTTAATAGCAGAGTTTGATGG	3.46	2.52	0.284	-0.167	0.47	0.548	0.977	0.427	-0.189	2.26
CCTACTGGGCCACGACAGGTCATTGATTCAGTGA	5.23	5.51	1.69	-0.106	0.946	1.97	0.00199	2.15	-0.183	2.01
CCAACGAGGGCATGAGTTGATAGCAAATGCCGAT	1.66	1.08	-0.303	-0.467	-0.0585	0.213	-0.173	0.447	-0.402	1.69
ACTAGCAGGCCAAGTTTGGGTCAATCAAACAAAG	0.842	0.959	-0.753	-0.879	0.326	0.526	-0.382	1.33	-0.558	1.65
ACTATTAGTTGAGACGAGGGCAAACGATAGGTTG	0.0525	0.456	1.03	1.15	0.189	1.83	0.478	0.637	0.392	0.841
GCGACTGGGGCATCAGCAAGTTACCATAACTTAA	3.88	2.87	-1.33	-0.593	-0.528	-0.359	-0.789	-0.454	-0.707	0.453
CATACTAGGTCACAGAGGTCAAAGTCCGTGCGTA	7.7	8.21	1.7	0.913	4.99	6.49	11.3	6.62	2.6	5.27
TCTGCTAGGTCAACGATGATCAGCTAATCTGCTA	4.26	4.06	0.35	0.888	0.451	0.896	-0.713	1.77	-0.998	3.99
ACTCGTAGGACAAAGGTCAGAGCTACGCCAGTGA	1.2	3.67	0.241	0.756	4.17	3.73	0.25	4.94	1.41	4.18
TCGAGAAGGTTAGGGGCATTCAGAATGGCGTCGA	1.15	0.162	-1.01	-0.967	0.818	0.866	-0.0334	0.991	0.387	2.02
CCTAGTAGGCCAGGGTCACTCAAGCATTTCGCTT	4.28	4.48	-0.152	-1.37	0.886	2.55	-0.126	2.8	-0.346	2.65
GATACAGGGTCAGCCAGAGGCCAGAGTATGGAAA	1.1	2.63	0.315	-0.142	2.32	3.4	-0.204	4.58	0.402	4.19
ACTATTAGTTGACTTAGGGCAAGCGATACGACGC	0.209	0.768	0.636	1.04	0.596	0.255	0.294	0.775	0.794	0.892
CGTCCAAGGTCAATGCTAGGACAGTGAAAGCATT	3.02	3.24	-0.452	-0.465	1.7	3.22	0.241	3.44	-0.11	4.96
ATCTCTAGGTAAAAATAGTTCAGTGAATGCAAAT	1.13	1.46	0.671	1.22	0.455	0.922	1.12	0.59	1.51	0.993
CTCGAAAGGTCGGTTGATGTGAGTATACGGATAA	0.122	0.641	0.802	0.00433	1.37	1.07	0.216	1.41	0.252	2.86
TCATACAGGTAAAAGGTGAAAGTCGGTGTGGTAA	3.28	3.68	0.157	1.18	1.6	1.83	0.448	3.13	1.16	2.1

Source: the supplement of paper PMC6555819
